In the supplement of paper PMC10338343:
± gives the standard deviation.

These sequences were tested on MILI (PIWIL2) piRISC loaded with piRNA #1 (26 nt) (assay: pre-steady-state target cleavage rate (min^-1); guide: piRNA #1 5'p-UGAGGUAGUAGGUUGUAUAGUAUCCA; higher = faster piRNA-guided slicing of the target). Conditions: auxiliary factor: 500 nM mouse GTSF1.
In short: (§1)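 Cleave-'n-Seq used a transcribed, DNA-blocked target RNA library at 0.1 nM and active affinity-purified piRISC with one synthetic guide at 1 nM, with or without 500 nM GTSF1 partner protein, in HEPES–potassium acetate buffer at 33 °C for 0–8 or 0–960 min. Uncleaved targets were sequenced and normalised to depth and to weakly complementary targets, and three trials were pooled with k3 capped at 0.0001 min^-1. The pre-steady-state cleavage rate was estimated by a burst-and-steady-state fit.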

Sequence | pre-steady-state target cleavage rate
GGAGACCUAACUAAUACAACCUACUACCUCA | 0.103 ± 0.025
GGAGACGAUACUAUACAACCUAUUACCUCA | 0.219 ± 0.021
GGAGACCAUACUGAUACAACCUACUACCUCA | 0.112 ± 0.014
GGAGACGAUUCUAAACAACCUACUACCUCA | 0.168 ± 0.012
GGAGACCUAUCUGAUACAACCUACUACCUCA | 0.0421 ± 0.0081
GGAGACCUAACUAUACAACCUACUACCACA | 0.176 ± 0.038
GGAGACGAUUCUAUACAACGUACUACCUCA | 0.0237 ± 0.0031
GGAGACGAUACUAUAUCAACCUACUACCUCA | 0.123 ± 0.013
GGAGACCAUACUAUUCAACCUACUACCUGA | 0.114 ± 0.018
GGAGACCACACUAUACAACCUACUACCUCA | 0.221 ± 0.042
GGAGACCAUACUUAACAACCUACUACCUCA | 0.134 ± 0.018
GGAGACCAUACUAUUCAACCUACUACGUCA | 0.0881 ± 0.013
GGAGACGAUACUAUACAACCUAAUACCUCA | 0.103 ± 0.015
GGAGACCAAACUAUACAACCUACUACGUCA | 0.042 ± 0.015
GGAGACGAUUCUAUACUACCUACUACCUCA | 0.213 ± 0.011
GGAGUCGAUACUAUACAACCUACUACCACA | 0.175 ± 0.014
GGAGACGAUACUAUACAACCUCCUACCUCA | 0.041 ± 0.0079
GGAGUGGAAUACUAUACAACCUACUACCUCA | 0.165 ± 0.0081
GGAGACCUUACUAUACAACCUACUAGCCUCA | 0.181 ± 0.018
GGAGACGAUACUAUACAACCAACUACGUCA | 0.00504 ± 0.0028

Sequence | pre-steady-state target cleavage rate
GGAGUGGAGACUAUACAACCUACUACCUCA | 0.212 ± 0.029
GGAGAGGAUACUAUACAACCGUACUACCUCA | 0.00509 ± 0.0031
GGAGACGUUACUAUACAACCUACUACCUCA | 0.186 ± 0.014
GGAGACCUUACUAUACAACCUACUACACUCA | 0.15 ± 0.022
GGAGAGGAUACUAUACAACCAUACUACCUCA | 0.00709 ± 0.0019
GGAGACGAUACUAUACAUCCUACUACCACA | 0.334 ± 0.021
GGAGACCUUACUAUACAACCCACUACCUCA | 0.0224 ± 0.0038
GGAGAGGAUACUUUUCAACCUACUACCUCA | 0.145 ± 0.011
GGAGAGGAUACUAUAAAACCUACUACCUCA | 0.181 ± 0.013
GGAGACCUAACUAUACAACGUACUACCUCA | 0.0137 ± 0.0057
GGAGACGAUACUAUACAACUCUACUACCUCA | 0.00377 ± 0.0022
GGAGAGGAUAGCUAUACAACCUACUACCUCA | 0.035 ± 0.0046
GGAGUGAAUACUAUACAACCUACUACCUCA | 0.175 ± 0.009
GGAGACCUAACUAUACACCCUACUACCUCA | 0.0388 ± 0.013
GGAGACCAUACUAUACAACGUAGUACCUCA | 0.0119 ± 0.0033
GGAGUGGAUAUAUACAACCUACUACCUCA | 0.152 ± 0.01
GGAGACCAUACUAUUCAACCUACUACCUCA | 0.189 ± 0.016
GGAGUGGUUACUAUACAACCUACUACCUCA | 0.186 ± 0.0089
GGAGUAGGAUACUAUACAACCUACUACCUCA | 0.145 ± 0.016
GGAGACGAUAUAUACAACCUACUACCUCA | 0.154 ± 0.011

Each sequence was assayed on EfPiwi piRISC loaded with piRNA #1 (26 nt) (assay: pre-steady-state target cleavage rate (min^-1); auxiliary factor: 500 nM Ephydatia muelleri Gtsf1; guide: piRNA #1 5'p-UGAGGUAGUAGGUUGUAUAGUAUCCA; MIWI and MILI are mouse PIWI proteins and EfPiwi is from a freshwater sponge; tags in brackets are library labels; higher = faster piRNA-guided slicing of the target). Conditions: not given.
In short: as §1

Sequence | pre-steady-state target cleavage rate
GGAGACCUAACUAAUACAACCUACUACCUCA | 0.0103 ± 0.0044
GGAGACGAUACUAUACAACCUAUUACCUCA | 0.0146 ± 0.0053
GGAGACCAUACUGAUACAACCUACUACCUCA | 0.0368 ± 0.013
GGAGACGAUUCUAAACAACCUACUACCUCA | 0.00926 ± 0.0045
GGAGACCUAUCUGAUACAACCUACUACCUCA | 0.00758 ± 0.0035
GGAGACCUAACUAUACAACCUACUACCACA | 0.00545 ± 0.0034
GGAGACGAUUCUAUACAACGUACUACCUCA | 0.00356 ± 0.0021
GGAGACGAUACUAUAUCAACCUACUACCUCA | 0.0198 ± 0.0082
GGAGACCAUACUAUUCAACCUACUACCUGA | 0.00313 ± 0.0026
GGAGACCACACUAUACAACCUACUACCUCA | 0.0344 ± 0.015
GGAGACCAUACUUAACAACCUACUACCUCA | 0.00395 ± 0.0032
GGAGACCAUACUAUUCAACCUACUACGUCA | 0.00376 ± 0.0034
GGAGACGAUACUAUACAACCUAAUACCUCA | 0.00553 ± 0.0025
GGAGACCAAACUAUACAACCUACUACGUCA | 0.00503 ± 0.0027
GGAGACGAUUCUAUACUACCUACUACCUCA | 0.00459 ± 0.0029
GGAGUCGAUACUAUACAACCUACUACCACA | 0.0037 ± 0.0015
GGAGACGAUACUAUACAACCUCCUACCUCA | 0.00579 ± 0.0016
GGAGUGGAAUACUAUACAACCUACUACCUCA | 0.122 ± 0.045
GGAGACCUUACUAUACAACCUACUAGCCUCA | 0.00471 ± 0.0044
GGAGACGAUACUAUACAACCAACUACGUCA | 0.00251 ± 0.0018

Sequence | pre-steady-state target cleavage rate
GGAGUGGAGACUAUACAACCUACUACCUCA | 0.0807 ± 0.031
GGAGAGGAUACUAUACAACCGUACUACCUCA | 0.00659 ± 0.0028
GGAGACGUUACUAUACAACCUACUACCUCA | 0.0209 ± 0.0092
GGAGACCUUACUAUACAACCUACUACACUCA | 0.0028 ± 0.0026
GGAGAGGAUACUAUACAACCAUACUACCUCA | 0.00323 ± 0.0026
GGAGACGAUACUAUACAUCCUACUACCACA | 0.0049 ± 0.0017
GGAGACCUUACUAUACAACCCACUACCUCA | 0.00926 ± 0.0048
GGAGAGGAUACUUUUCAACCUACUACCUCA | 0.00409 ± 0.004
GGAGAGGAUACUAUAAAACCUACUACCUCA | 0.00425 ± 0.0029
GGAGACCUAACUAUACAACGUACUACCUCA | 0.00454 ± 0.0022
GGAGACGAUACUAUACAACUCUACUACCUCA | 0.00452 ± 0.0031
GGAGAGGAUAGCUAUACAACCUACUACCUCA | 0.0146 ± 0.0073
GGAGUGAAUACUAUACAACCUACUACCUCA | 0.102 ± 0.037
GGAGACCUAACUAUACACCCUACUACCUCA | 0.00682 ± 0.0033
GGAGACCAUACUAUACAACGUAGUACCUCA | 0.00264 ± 0.0023
GGAGUGGAUAUAUACAACCUACUACCUCA | 0.0139 ± 0.0066
GGAGACCAUACUAUUCAACCUACUACCUCA | 0.0056 ± 0.0032
GGAGUGGUUACUAUACAACCUACUACCUCA | 0.00957 ± 0.004
GGAGUAGGAUACUAUACAACCUACUACCUCA | 0.0546 ± 0.019
GGAGACGAUAUAUACAACCUACUACCUCA | 0.00621 ± 0.0041
